Records with an inconclusive call do not appear. Active and inactive are the calls of the source. Rule for the calls: active = hit-call score of the fitted dose curve at least 0.9, where 1 is the maximum; inconclusive = response in the unintended direction; inactive = score below 0.9.
Legend:
[1] = read-out: Cytochrome P450 3A4 (Homo sapiens) (UniProt P08684); assay: CLD_CYP3A4_24hr: CellzDirect (CLD) Gene Expression Assay for xenobiotic metabolism (CYP3A4) at 24 hours (AID 2283689)
Method in brief: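 Primary human hepatocytes from two donors dosed daily with fresh compound for two days, 0.2% DMSO vehicle. CYP3A4 mRNA at 24 hr by qNPA chemiluminescence; gain-of-signal fit versus DMSO, cytotoxicity flagged by morphology.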

[2] = read-out: organic anion transporter (SLCO1B1), SLCO1B1 (gene 10599); assay: CLD_SLCO1B1_24hr: CellzDirect (CLD) Gene Expression Assay for organic anion transporter (SLCO1B1) at 24 hours (AID 2283690)
Method in brief: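 Primary human hepatocytes (two donor preparations) dosed daily for two days with chemicals at multiple concentrations, 0.2% DMSO vehicle. SLCO1B1 mRNA at 24 h measured by qNPA chemiluminescence; induction fitted relative to DMSO.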

[3] = read-out: glucuronosyltransferase (UGT1A1), UGT1A1 (gene 54658); assay: CLD_UGT1A1_24hr: CellzDirect (CLD) Gene Expression Assay for glucuronosyltransferase (UGT1A1) at 24 hours (AID 2283696)
Method in brief: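 Primary human hepatocytes from two donor preparations were dosed (0.2% DMSO vehicle) and harvested at 24 h; UGT1A1 mRNA induction was quantified by chemiluminescent qNPA, fitted as gain relative to DMSO.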

[4] = read-out: Cytochrome P450 3A4 (Homo sapiens) (UniProt P08684); assay: CLD_CYP3A4_48hr: CellzDirect (CLD) Gene Expression Assay for xenobiotic metabolism (CYP3A4) at 48 hours (AID 2283698)
Method in brief: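 Primary human hepatocytes from two donor preparations dosed daily for two days with multiple chemical concentrations, 0.2% DMSO vehicle. CYP3A4 mRNA at 48 h by quantitative nuclease protection assay, chemiluminescence, positive fit versus DMSO; cytotoxicity flagged morphologically.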

[5] = read-out: HMG-CoA synthase (HMGCS2), HMGCS2 (gene 3158); assay: CLD_HMGCS2_24hr: CellzDirect (CLD) Gene Expression Assay for HMG-CoA synthase (HMGCS2) at 24 hours (AID 2283691)
Method in brief: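 Primary human hepatocytes from two donor preparations, dosed daily with fresh solutions; vehicle 0.2% DMSO, 24 h harvest. HMGCS2 mRNA quantified by qNPA with S1 nuclease digestion and chemiluminescence; gain fitted versus DMSO, cytotoxicity annotated by morphology.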

[6] = read-out: ABC Transporter (ABCB11), ABCB11 (gene 8647); assay: CLD_ABCB11_48hr: CellzDirect (CLD) Gene Expression Assay for ABC Transporter (ABCB11) at 48 hours (AID 2283697)
Method in brief: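 Primary human hepatocytes from two donor preparations dosed daily for two days at multiple concentrations; 0.2% DMSO vehicle. ABCB11 mRNA at 48 h by quantitative nuclease protection assay, chemiluminescence; fitted for induction versus DMSO.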

[7] = read-out: ABC Transporter (ABCB1), ABCB1 (gene 5243); assay: CLD_ABCB1_48hr: CellzDirect (CLD) Gene Expression Assay for ABC Transporter (ABCB1) at 48 hours (AID 2283695);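 for AC50: potency for induction meaning increase of mRNA over DMSO vehicle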
Method in brief: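 Primary human hepatocytes from two donor preparations dosed daily on two consecutive days with 0.2% DMSO vehicle. Harvest at 48 h. ABCB1 mRNA quantified by qNPA with chemiluminescence and fitted for gain of signal versus DMSO.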

[8] = read-out: xenobiotic metabolism (CYP2C9), CYP2C9 (gene 1559); assay: CLD_CYP2C9_24hr: CellzDirect (CLD) Gene Expression Assay for xenobiotic metabolism (CYP1A2) at 24 hours (AID 2283688);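 note: potency for induction meaning a rise in CYP2C9 mRNA over DMSO vehicle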
Method in brief: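 Primary human hepatocytes from two donor preparations, dosed daily for two days at multiple concentrations; vehicle 0.2% DMSO. CYP2C9 mRNA induction at 24 h measured by qNPA chemiluminescence relative to DMSO; cytotoxicity annotated from morphology.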

[9] = read-out: sulfotransferase (SULT2A), SULT2A1 (gene 6822); assay: CLD_SULT2A_24hr: CellzDirect (CLD) Gene Expression Assay for sulfotransferase (SULT2A) at 24 hours (AID 2283694);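 for AC50: potency for increased SULT2A1 mRNA level as induction over DMSO baseline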
Method in brief: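 Primary human hepatocytes from two donor preparations were dosed daily with fresh solutions, vehicle 0.2% DMSO. At 24 h, lysates went to quantitative nuclease protection (qNPA) with S1 digestion and chemiluminescent readout. Cytotoxicity was annotated from phase-contrast morphology.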

Chain of Cytochrome P450 3A4 (Homo sapiens) (P08684 whole entry, looked up): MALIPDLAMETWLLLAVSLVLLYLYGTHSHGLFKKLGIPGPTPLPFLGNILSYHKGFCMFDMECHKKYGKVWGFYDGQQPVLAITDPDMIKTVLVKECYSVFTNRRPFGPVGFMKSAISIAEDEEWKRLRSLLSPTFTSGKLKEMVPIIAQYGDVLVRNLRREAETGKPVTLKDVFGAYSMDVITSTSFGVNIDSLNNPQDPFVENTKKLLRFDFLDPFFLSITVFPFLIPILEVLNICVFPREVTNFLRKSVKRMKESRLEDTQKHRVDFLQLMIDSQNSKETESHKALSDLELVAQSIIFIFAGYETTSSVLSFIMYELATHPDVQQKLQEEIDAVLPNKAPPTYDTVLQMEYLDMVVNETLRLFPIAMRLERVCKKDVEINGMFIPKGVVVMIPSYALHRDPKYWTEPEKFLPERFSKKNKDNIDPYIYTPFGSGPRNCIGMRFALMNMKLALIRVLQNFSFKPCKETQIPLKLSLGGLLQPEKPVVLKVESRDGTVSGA

Q: With `Clc1cccc(C(Cl)(Cl)Cl)n1` as the compound, how does the outcome [1] read?
A: inactive

Q: And the outcome [2]?
A: inactive

Q: What about the outcome [3] of the same compound?
A: inactive

Q: What about the AC50 [4] of the same compound?
A: 3.02 µM (active)

Q: Which results are given for `COP(=O)(OC)O/C(C)=C/C(=O)N(C)C`?
A: outcome [1]: inactive; outcome [2]: inactive; outcome [5]: inactive; outcome [6]: inactive; outcome [4]: inactive

Q: With `CC(C)=CC1C(C(=O)OCc2coc(Cc3ccccc3)c2)C1(C)C` (stereo not given) as the compound, how does the outcome [1] read?
A: inactive

Q: And the outcome [2]?
A: inactive

Q: For `COCc1cnc(C2=NC(C)(C(C)C)C(=O)N2)c(C(=O)O)c1` (stereo not given), which outcome [1] is on record?
A: inactive

Q: What about the outcome [5] of the same compound?
A: inactive

Q: What about the outcome [6] of the same compound?
A: inactive

Q: And the outcome [4]?
A: inactive

Q: What does the source list for `CC1(C)C(C(=O)OC(C#N)c2cccc(Oc3ccccc3)c2)C1(C)C` (stereo not given)?
A: AC50 [1]: 13 µM (active); outcome [5]: inactive; outcome [7]: inactive; AC50 [3]: 5.68 µM (active); AC50 [4]: 20 µM (active)

Q: Which outcome [1] does the source give for `Nc1c(Cl)c(Cl)nc(C(=O)O)c1Cl` here?
A: inactive

Q: What about the outcome [5] of the same compound?
A: inactive

Q: And the outcome [4]?
A: inactive

Q: What does the source list for `CC(C)N1C(=O)c2ccccc2NS1(=O)=O`?
A: outcome [1]: inactive; outcome [5]: inactive; outcome [4]: inactive

Q: Which AC50 [8] does the source give for `CS(=O)(=O)c1ccc(C(=O)C2C(=O)CCCC2=O)c([N+](=O)[O-])c1` here?
A: 0.000305 µM (active)

Q: And the outcome [1]?
A: inactive

Q: What about the outcome [5] of the same compound?
A: inactive

Q: What about the outcome [6] of the same compound?
A: inactive

Q: For `Cc1c(COC(=O)[C@@H]2[C@H](/C=C(\Cl)C(F)(F)F)C2(C)C)cccc1-c1ccccc1`, which AC50 [1] is on record?
A: 6.84 µM (active)

Q: And the outcome [2]?
A: inactive

Q: What about the AC50 [3] of the same compound?
A: 20 µM (active)

Q: And the AC50 [4]?
A: 4.01 µM (active)

Q: `CCCN(CC)CC1COC2(CCC(C(C)(C)C)CC2)O1` (stereo not given) was tested. Which AC50 [1] did it give?
A: 4.82 µM (active)

Q: And the outcome [2]?
A: inactive

Q: And the AC50 [5]?
A: 0.0742 µM (active)

Q: What about the AC50 [4] of the same compound?
A: 2.82 µM (active)

Q: What does the source list for `Nc1c(Cl)c(F)nc(OCC(=O)O)c1Cl`?
A: outcome [1]: inactive; outcome [2]: inactive; outcome [6]: inactive; AC50 [4]: 0.0004 µM (active)

Q: `CC1(C)CCC(=Cc2ccc(Cl)cc2)C1(O)Cn1cncn1` (stereo not given) was tested. Which outcome [1] did it give?
A: inactive

Q: `CCCC(=NOCC)C1=C(O)CC(CC(C)SCC)CC1=O` (stereo not given) was tested. Which AC50 [1] did it give?
A: 32.9 µM (active)

Q: And the outcome [2]?
A: inactive

Q: And the outcome [3]?
A: inactive

Q: What about the outcome [6] of the same compound?
A: inactive

Q: What about the AC50 [4] of the same compound?
A: 20 µM (active)

Q: With `CCOc1nc(F)cc2nc(S(=O)(=O)Nc3c(Cl)cccc3Cl)nn12` as the compound, how does the AC50 [1] read?
A: 2.93 µM (active)

Q: What about the outcome [5] of the same compound?
A: inactive

Q: What about the AC50 [9] of the same compound?
A: 5.51 µM (active)

Q: And the outcome [7]?
A: inactive

Q: And the outcome [3]?
A: inactive

Q: What about the AC50 [4] of the same compound?
A: 3.13 µM (active)

Q: `CS(=O)(=O)c1cc(C(F)(F)F)ccc1C(=O)c1cnoc1C1CC1` was tested. Which AC50 [1] did it give?
A: 9.79 µM (active)

Q: And the outcome [2]?
A: inactive

Q: And the AC50 [4]?
A: 29.1 µM (active)

Q: What does the source list for `O=c1n(Cl)c(=O)n(Cl)c(=O)n1Cl`?
A: outcome [1]: inactive; outcome [2]: inactive; outcome [7]: inactive; outcome [3]: inactive; outcome [6]: inactive

Q: How did the AC50 [1] turn out when `CCCCC(O)(Cn1cncn1)c1ccc(Cl)cc1Cl` (stereo not given) was run?
A: 1.13 µM (active)

Q: What about the outcome [9] of the same compound?
A: inactive

Q: What about the AC50 [7] of the same compound?
A: 31.9 µM (active)

Q: What about the AC50 [4] of the same compound?
A: 1.89 µM (active)

Q: Which results are given for `CCOP(=O)(OCC)Oc1nc(Cl)c(Cl)cc1Cl`?
A: AC50 [1]: 3.97 µM (active); outcome [2]: inactive; outcome [5]: inactive; outcome [9]: inactive; outcome [6]: inactive; outcome [4]: inactive

Q: Which outcome [1] does the source give for `Cc1cnc(C2=NC(C)(C(C)C)C(=O)N2)c(C(=O)O)c1` (stereo not given) here?
A: inactive

Q: And the outcome [2]?
A: inactive

Q: What does the source list for `CN=C=S`?
A: outcome [1]: inactive; outcome [2]: inactive; outcome [5]: inactive; outcome [4]: inactive

Q: For `COP(=S)(OC)Oc1ccc([N+](=O)[O-])c(C)c1`, which AC50 [1] is on record?
A: 16.6 µM (active)

Q: And the outcome [2]?
A: inactive

Q: And the outcome [7]?
A: inactive

Q: What about the AC50 [4] of the same compound?
A: 0.0472 µM (active)

Q: `CNC(=O)N(C)c1nnc(C(C)(C)C)s1` was tested. Which outcome [1] did it give?
A: inactive

Q: And the outcome [2]?
A: inactive

Q: With `O=C(O)c1c(Cl)ccc2cc(Cl)cnc12` as the compound, how does the outcome [1] read?
A: inactive

Q: What about the outcome [2] of the same compound?
A: inactive

Q: And the outcome [6]?
A: inactive

Q: What about the outcome [4] of the same compound?
A: inactive

Q: Which outcome [1] does the source give for `COC(=O)NS(=O)(=O)c1ccc(N)cc1` here?
A: inactive

Q: What about the outcome [2] of the same compound?
A: inactive

Q: And the outcome [5]?
A: inactive

Q: What about the outcome [6] of the same compound?
A: inactive

Q: And the outcome [4]?
A: inactive

Q: With `Cc1nc(N(C)C)nc(OC(=O)N(C)C)c1C` as the compound, how does the AC50 [1] read?
A: 20 µM (active)

Q: And the outcome [5]?
A: inactive

Q: What about the outcome [3] of the same compound?
A: inactive

Q: What about the outcome [6] of the same compound?
A: inactive

Q: And the outcome [4]?
A: inactive

Q: What does the source list for `CC1(C)CON(Cc2ccccc2Cl)C1=O`?
A: AC50 [1]: 20 µM (active); outcome [2]: inactive; AC50 [4]: 5.13 µM (active)

Q: Which results are given for `N#Cc1c(Cl)cccc1Cl`?
A: outcome [1]: inactive; outcome [2]: inactive; outcome [3]: inactive; AC50 [4]: 4.83 µM (active)

Q: For `N#CN=C1SCCN1Cc1ccc(Cl)nc1`, which AC50 [1] is on record?
A: 10.9 µM (active)

Q: What about the outcome [5] of the same compound?
A: inactive

Q: And the outcome [3]?
A: inactive

Q: And the outcome [6]?
A: inactive

Q: And the AC50 [4]?
A: 20 µM (active)

Q: Which results are given for `OC(c1ccc(Cl)cc1)(c1ccc(Cl)cc1)C(Cl)(Cl)Cl`?
A: AC50 [1]: 4.09 µM (active); outcome [2]: inactive; outcome [7]: inactive; outcome [6]: inactive; AC50 [4]: 11 µM (active)
